From PubChem BioAssay (Tox21)
The source made the active and inactive calls. A call without a number means that no potency is given here. Unless noted, calls come from the whole dose curve; as a rule, active = well fitted curve in the direction sought with a large enough effect in the repeat runs; inconclusive = weak or mixed curves; inactive = no such curve, though single readings can be large; an effect the other way counts as inactive or inconclusive. Starred links: 1 amine or outer side, 2 acyl side, 3 side chain; linkers in the order of their positions; H or OH if unused. Positions of bridges follow the written chain, without caps; N, C: chain ends. Non-standard residues stand in square brackets, D forms with d. Residues, ends and D or L forms follow the SMILES beside them. *: point of attachment. X5 = NC1=N[C@@H]([C@H](N[*:1])C(=O)[*:2])C[C@H](O)N1; ΔAla(Z-3-ureido) = NC(=O)N/C=C(\N)C(=O)O; β3hOrn = NCCC[C@H](N)CC(=O)*; Dap = NC[C@H](N)C(=O)O

Tests used:
[1] = qHTS assay to identify small molecule antagonists of the thyroid receptor (TR) signaling pathway - cell viability counter screen (AID 743064); details: GH3.TRE-Luc viability, CellTiter-Fluor, 24 h; series mostly up to 70.3 µM; note: nearly all actives have a fitted effect of over 50% in size; note: potency is the fitted concentration of half-maximal effect
Procedure, shortened: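 In-well cytotoxicity read by CellTiter-Fluor (30 min, 37 C) following 23.5 h exposure of GH3 cells bearing a TRE-luciferase sensor. Compounds were added alongside 1 nM (final) T3 to drive TR transactivation.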

[2] = qHTS assay to identify small molecule antagonists of the thyroid receptor (TR) signaling pathway (AID 743065); details: GH3.TRE-Luc, T3-stimulated luciferase inhibition, 23.5 h; series mostly up to 70.3 µM; note: nearly all actives have a fitted effect of over 55% in size; note: potency is the fitted concentration of half-maximal effect
Procedure, shortened: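 Antagonism measured as loss of luciferase signal in GH3 cells stably carrying a TRE-luciferase reporter, co-treated with compound and T3 (1 nM final) for 23.5 h at 37 C. Viability was read in the same well by CellTiter-Fluor.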

[3] = system: thyroid hormone receptor (rat, GH3 cells); experiment: qHTS assay to identify small molecule agonists of the thyroid receptor (TR) signaling pathway (AID 743066; calls by dose curve); details: GH3.TRE-Luc cells, TR agonist luciferase, 24 h; series mostly up to 83.9 µM
[4] = qHTS assay to identify small molecule antagonists of the estrogen receptor alpha (ER-alpha) signaling pathway - cell viability counter screen (AID 743074; calls by dose curve;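 note: HEK293 cells carrying ER-alpha-UAS-bla reporter stimulated with 17beta-estradiol; nearly all actives have a fitted effect of over 45% in size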; note: potency is the fitted concentration of half-maximal effect); details: ERalpha-bla HEK293 viability, CellTiter-Glo luminescence, 18 h; series mostly up to 69.4 µM
[5] = qHTS assay to identify small molecule antagonists of the estrogen receptor alpha (ER-alpha) signaling pathway using the BG1 cell line - cell viability counter screen (AID 743081); details: BG1Luc4E2 viability, CellTiter-Fluor, 22 h; series mostly up to 70.3 µM;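 note: compound given together with 17beta-estradiol as the ER stimulus; nearly all actives have a fitted effect of over 45% in size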; note: potency is the fitted concentration of half-maximal effect
[6] = target: Aromatase (Homo sapiens) (UniProt P11511); experiment: qHTS assay to identify aromatase inhibitors (AID 743083); details: MCF-7 aro ERE, testosterone-driven ERE luciferase, 24 h; series mostly up to 70.3 µM; note: nearly all actives have a fitted effect of over 55% in size
Chain of Aromatase (Homo sapiens) (P11511 whole entry, looked up): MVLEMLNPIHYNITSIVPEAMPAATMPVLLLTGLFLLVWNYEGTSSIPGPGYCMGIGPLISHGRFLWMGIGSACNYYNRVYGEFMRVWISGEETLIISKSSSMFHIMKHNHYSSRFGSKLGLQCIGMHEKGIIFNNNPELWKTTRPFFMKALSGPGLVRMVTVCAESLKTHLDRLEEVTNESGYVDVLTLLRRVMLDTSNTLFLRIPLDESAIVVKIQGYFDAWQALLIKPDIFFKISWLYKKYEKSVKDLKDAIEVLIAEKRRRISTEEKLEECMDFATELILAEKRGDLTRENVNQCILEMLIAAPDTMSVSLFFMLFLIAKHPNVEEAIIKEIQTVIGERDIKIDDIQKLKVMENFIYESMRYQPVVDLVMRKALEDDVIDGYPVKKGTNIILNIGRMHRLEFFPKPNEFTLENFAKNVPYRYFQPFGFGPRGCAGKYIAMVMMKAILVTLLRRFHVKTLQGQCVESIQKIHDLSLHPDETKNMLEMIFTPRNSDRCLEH

[7] = target: Estrogen receptor (Homo sapiens) (UniProt P03372); experiment: qHTS assay to identify small molecule antagonists of the estrogen receptor alpha (ER-alpha) signaling pathway (AID 743069; active = well fitted curve in the direction sought with a large enough effect in the signal ratio in the repeat runs, not every such curve was filed as active; inconclusive = weak or mixed curves, or effect the other way; inactive = no such curve, though single readings can be large or run the other way; the % refers to the signal ratio; note: potency is the fitted concentration of half-maximal effect); details: HEK293 ER-alpha-UAS-bla, beta-lactamase ratio, antagonist mode; series mostly up to 69.4 µM
Chain of Estrogen receptor (Homo sapiens) (P03372 whole entry, looked up): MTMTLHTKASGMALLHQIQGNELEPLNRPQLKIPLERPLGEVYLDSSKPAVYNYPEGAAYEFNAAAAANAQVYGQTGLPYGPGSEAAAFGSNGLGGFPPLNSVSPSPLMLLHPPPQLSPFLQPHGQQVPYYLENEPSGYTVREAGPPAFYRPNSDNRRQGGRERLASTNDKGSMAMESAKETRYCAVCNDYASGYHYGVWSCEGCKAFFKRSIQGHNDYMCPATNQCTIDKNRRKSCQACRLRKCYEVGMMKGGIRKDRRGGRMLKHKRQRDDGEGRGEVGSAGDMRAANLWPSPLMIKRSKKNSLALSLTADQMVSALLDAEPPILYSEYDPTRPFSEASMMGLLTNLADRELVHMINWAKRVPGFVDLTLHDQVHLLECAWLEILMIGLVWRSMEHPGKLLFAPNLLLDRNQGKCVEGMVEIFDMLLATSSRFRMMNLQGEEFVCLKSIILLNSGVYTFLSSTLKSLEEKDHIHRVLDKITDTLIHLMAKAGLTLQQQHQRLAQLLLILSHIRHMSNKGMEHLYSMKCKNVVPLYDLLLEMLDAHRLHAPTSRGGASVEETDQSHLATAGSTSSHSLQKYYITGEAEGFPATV
Procedure, shortened: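 ER-alpha-UAS-bla GripTite HEK293 line; 2% charcoal-stripped FBS overnight; plated, 4 hr 37C/5% CO2; cpd in DMSO + 17beta-estradiol, 18 hr 37C; LiveBLAzer B/G FRET substrate 2 hr RT; fluorescence intensity.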

[8] = target: Estrogen receptor (Homo sapiens) (UniProt P03372); experiment: qHTS assay to identify small molecule agonists of the estrogen receptor alpha (ER-alpha) signaling pathway (AID 743075; calls by dose curve;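 note: HEK293 GripTite cells with ER-alpha and UAS-driven beta-lactamase reporter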); details: HEK293 ER-alpha-UAS-bla, beta-lactamase FRET ratio, 18 h; series mostly up to 70.1 µM
[9] = target: Estrogen receptor (Homo sapiens) (UniProt P03372); experiment: qHTS assay to identify small molecule agonists of the estrogen receptor alpha (ER-alpha) signaling pathway using the BG1 cell line (AID 743079); details: BG1Luc4E2 cells, ERE-luciferase agonist, 22 h; activation: at 70.3 µM (top of the series); note: nearly all actives have a fitted effect of over 20% in size; note: potency is the fitted concentration of half-maximal effect
[10] = qHTS assay to identify small molecule antagonists of the estrogen receptor alpha (ER-alpha) signaling pathway using the BG1 cell line (AID 743080; calls by dose curve;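 note: BG1 cells stimulated with 17beta-estradiol alongside compound; nearly all actives have a fitted effect of over 25% in size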); details: BG1Luc4E2 ERE-luciferase antagonist mode, luminescence; series mostly up to 70.3 µM
Procedure, shortened: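 BG1Luc4E2, endogenous ER-alpha, 4xERE-luc; 5 d charcoal-stripped FBS, phenol red free; 24 h plating; cpd + 17beta-estradiol 21.5 h, 37 C/5% CO2; CellTiter-Fluor viability 30 min, then ONE-Glo luciferase 30 min RT.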

SMILES	Potency [1]	Potency [2]	Potency [3]	Potency [4]	Potency [5]	Potency [6]	Potency [7]	Potency [8]	Potency [9]	Potency [10]
CN(CCO)CC(O)Cn1cnc2c1c(=O)n(C)c(=O)n2C (configuration not stated) (tested in a mixture with another compound)	inactive	inactive	inactive	inactive	inactive	inactive				
CCCCCCCCCCCCCCCCCCCCCCO	inactive	inactive	inactive	inactive	inactive	inactive				
CC(C)C[C@H](NC(=O)[C@@H](Cc1c[nH]c2ccccc12)NC(=O)[C@H](Cc1ccc(O)cc1)NC(=O)[C@H](CO)NC(=O)[C@H](Cc1c[nH]c2ccccc12)NC(=O)[C@H](Cc1cnc[nH]1)NC(=O)[C@@H]1CCC(=O)N1)C(=O)N[C@@H](CCCN=C(N)N)C(=O)N1CCC[C@@H]1C(=O)NCC(N)=O	inactive	inactive	inactive	inactive	inactive	inactive				
CS(=O)(=O)Nc1cc2occ(NC=O)c(=O)c2cc1Oc1ccccc1	inactive	inactive	inactive	inactive	inactive	inactive				
C[C@@H](O)[C@H]1C(=O)N2C(C(=O)[O-])=C(SC3Cn4cnc[n+]4C3)[C@H](C)[C@H]12 (some centres not stated)	inactive	inactive	inactive	inactive	inactive	inactive				
NC(=O)OC[C@@H]1[C@H](NC(=O)/C(=N\OCC(=O)O)c2csc(N)n2)C(=O)N1S(=O)(=O)O	inactive	inactive	inactive	inactive	inactive					
O=C(NNCNNC(=O)c1ccncc1)c1ccncc1	inactive	inactive	inactive	inactive	inactive	inactive				
CC(=O)N[C@@H]([C@@H](O)[C@H](O)[C@H](O)CO)[C@@H](O)CC(=O)C(=O)O	inactive	inactive	inactive	inactive	inactive	inactive				
CCC(C)C(C(=O)OCC[N+](C)(CC)CC)c1ccccc1 (configuration not stated)	inactive	inactive	inactive	inactive	inactive	inactive				
CCCCCCCCCCCC(=O)OC[C@@H](O)C1OC[C@H](O)[C@H]1O (some centres not stated)	inactive	inactive	inactive	inactive	inactive	inactive				
CNC(=O)[C@H](Cc1c[nH]c2ccccc12)NC(=O)[C@@H](CC(=O)NO)CC(C)C	1.68 µM (active)	inactive	inactive	inactive	2.66 µM (active)					
Cn1cc(NC(=O)c2cc(NC(=O)c3cc(NC=O)cn3C)cn2C)cc1C(=O)NCCC(=N)N	inactive	inactive	inactive	inactive	inactive	inactive				
CCN(CC)CCOc1ccccc1OC	inactive	inactive	inactive	inactive	inactive	inactive				
OC1OC[C@@H](O)[C@H](O)[C@@H]1O (some centres not stated)	inactive	inactive	inactive	inactive	inactive	inactive				
O=C(/C=C/c1cccc(F)c1)NC1CC1	inactive	inactive	inactive	inactive	inactive	inactive				
CS(=O)(=O)OCCCNCCCOS(C)(=O)=O	inactive	inactive	inactive	inactive		inactive				
CC(=O)Nc1ccc(OC(=O)c2ccccc2O)cc1	inactive	inactive	inactive	inactive	inactive	inactive				
CC(/C=C/C=C(\C)C(=O)O[C@@H]1O[C@H](CO[C@@H]2O[C@H](CO)[C@@H](O)[C@H](O)[C@H]2O)[C@@H](O)[C@H](O)[C@H]1O)=C\C=C\C=C(C)\C=C\C=C(/C)C(=O)O[C@@H]1O[C@H](CO[C@@H]2O[C@H](CO)[C@@H](O)[C@H](O)[C@H]2O)[C@@H](O)[C@H](O)[C@H]1O	inactive	inactive	inactive	inactive	inactive					
O=C1CCC(=O)N1CO	inactive	inactive	inactive	inactive	inactive	inactive				
CN[C@@H]1[C@@H](O)[C@@H](O[C@@H]2[C@@H](O)[C@H](OC3OC(CN)=CCC3N)[C@@H](N)C[C@H]2N)OC[C@]1(C)O (some centres not stated)	inactive	inactive	inactive	inactive	inactive	inactive				
CC(=O)Nc1c(I)c(C(=O)O)c(I)c(N(C)C(C)=O)c1I	inactive	inactive	inactive	inactive	inactive	inactive				
CCCOc1ccc2nc(NC(=O)OC)sc2c1	10.6 µM (active)	2.37 µM (active)	inactive	inactive	inactive	inactive				

SMILES	Potency [1]	Potency [2]	Potency [3]	Potency [4]	Potency [5]	Potency [6]	Potency [7]	Potency [8]	Potency [9]	Potency [10]
O=[n+]1ccn([O-])c2ccccc21	inactive	inactive	inactive	inactive	inactive					
CCCC1C(=O)N2C(N(C)C)=Nc3ccc(C)cc3N2C1=O (configuration not stated)	inactive	inactive	inactive	inactive	inactive	inactive				
CC(C)(S)[C@@H](N)C(=O)O	inactive	inactive	inactive	inactive	inactive	inactive				
COc1ccc(-c2noc(CC(=O)O)c2-c2ccc(OC)cc2)cc1	inactive	inactive	inactive	inactive	inactive	inactive				
NCCC[C@H](N)CC(=O)N[C@H]1CNC(=O)[C@H]([C@H]2C[C@H](O)NC(N)=N2)NC(=O)/C(=C/NC(N)=O)NC(=O)[C@H](CO)NC(=O)[C@H](CO)NC1=O (β3hOrn-[Dap]SS[ΔAla(Z-3-ureido)][X5]; lactam 1-C)	inactive	inactive	inactive	inactive	inactive	inactive				
CCCc1nc(C(C)(C)O)c(C(=O)OCc2oc(=O)oc2C)n1Cc1ccc(-c2ccccc2-c2nn[nH]n2)cc1	inactive	inactive	inactive	inactive	inactive	inactive				
CCOC(=O)[C@H](CCc1ccccc1)N[C@H]1CCCN2CCC[C@@H](C(=O)O)N2C1=O	inactive	inactive	inactive	inactive	inactive	inactive				
O=C1NC(=O)[C@H]2[C@@H]1[C@@H]1C=C[C@H]2C1	inactive	inactive	inactive	inactive	inactive	inactive				
[O]=[Bi][O][Bi]=[O]	inactive	inactive	inactive	inactive	inactive	inactive				
Cc1ncc(C[n+]2csc(CCOP(=O)(O)OP(=O)(O)O)c2C)c(N)n1	inactive	inactive	inactive	inactive	inactive	inactive				
CNC(=O)c1c(I)c(C(=O)NCC(=O)Nc2c(I)c(C(=O)O)c(I)c(C(=O)NCCO)c2I)c(I)c(N(C)C(C)=O)c1I	inactive	inactive	inactive	inactive	inactive					
Cc1ccc(S(=O)(=O)NC(=O)N[C@@H](C)Cc2ccccc2)cc1	inactive	inactive	inactive	inactive	inactive	inactive				
C[C@H]1C[C@@H]2[C@H]([C@@H](O)C[C@@]3(C)[C@H]2CC[C@]3(O)C(=O)COC(=O)CCC(=O)O)[C@@]2(C)C=CC(=O)C=C12	inactive	inactive	inactive	10.7 µM (active)	inactive	inactive				
CCOC(=O)[C@H](CCc1ccccc1)N[C@@H](C)C(=O)N1CC2(C[C@H]1C(=O)O)SCCS2	inactive	inactive	inactive		inactive	inactive				
O=C(O)[C@@H](O)[C@H](O)[C@H](O)[C@@H](O)C(=O)O (tested in a mixture with another compound)	inactive	inactive	inactive			inactive				
CN(C)CCCN1c2ccccc2C(C)(C)c2ccccc21	23.7 µM (active)	26.6 µM (active)		inactive	inactive	inactive	inactive	inactive	inactive	inactive
CC(C)(C)c1ccc(CN2CCN(C(c3ccccc3)c3ccc(Cl)cc3)CC2)cc1 (configuration not stated)	33.5 µM (active)	21.1 µM (active)	inactive		inactive			inactive		inactive
O=C(O)c1cc2ccccc2c(Cc2c(O)c(C(=O)O)cc3ccccc23)c1O	inactive	inactive	inactive	inactive		inactive				
N#Cc1ccc2c(c1)N(CCCN1CCC(O)CC1)c1ccccc1S2	9.44 µM (active)	21.1 µM (active)		inactive	inactive	inactive	inactive	inactive	inactive	inactive
CN(C)C(=O)CCSC(SCCC(=O)O)c1cccc(/C=C/c2ccc3ccc(Cl)cc3n2)c1 (configuration not stated)	29.8 µM (active)	26.6 µM (active)		inactive	inactive	inactive	7.56 µM [inconclusive] (active)	inactive	2.37 µM (active)	
CCN(CC)CCC(=O)N1c2ccccc2Sc2ccc(Cl)cc21	23.7 µM (active)	26.6 µM (active)		inactive		inactive	inactive	inactive		inactive
